Among all 2,400 compounds or so, about 750 (31%) were called active.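 The calls were made as follows: active = median signal gain over dofetilide-blocked control wells reaching their mean plus 3 SD, so readout 1 at least 0; inactive = the rest.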 The list shows a part of the results.
What follows are compounds tested against Voltage-gated inwardly rectifying potassium channel KCNH2 (Homo sapiens) (UniProt Q12809) (assay: modulators restoring hERG flux under dofetilide – cell-based, thallium flux, duplicate retest, dofetilide IC70, confirmation (AID 1835)). Conditions: hERG cell line, FluxOR thallium flux, dofetilide-blocked; at 10 µM; active compounds read high.
Voltage-gated inwardly rectifying potassium channel KCNH2 (Homo sapiens), sequence (Q12809 whole entry, looked up): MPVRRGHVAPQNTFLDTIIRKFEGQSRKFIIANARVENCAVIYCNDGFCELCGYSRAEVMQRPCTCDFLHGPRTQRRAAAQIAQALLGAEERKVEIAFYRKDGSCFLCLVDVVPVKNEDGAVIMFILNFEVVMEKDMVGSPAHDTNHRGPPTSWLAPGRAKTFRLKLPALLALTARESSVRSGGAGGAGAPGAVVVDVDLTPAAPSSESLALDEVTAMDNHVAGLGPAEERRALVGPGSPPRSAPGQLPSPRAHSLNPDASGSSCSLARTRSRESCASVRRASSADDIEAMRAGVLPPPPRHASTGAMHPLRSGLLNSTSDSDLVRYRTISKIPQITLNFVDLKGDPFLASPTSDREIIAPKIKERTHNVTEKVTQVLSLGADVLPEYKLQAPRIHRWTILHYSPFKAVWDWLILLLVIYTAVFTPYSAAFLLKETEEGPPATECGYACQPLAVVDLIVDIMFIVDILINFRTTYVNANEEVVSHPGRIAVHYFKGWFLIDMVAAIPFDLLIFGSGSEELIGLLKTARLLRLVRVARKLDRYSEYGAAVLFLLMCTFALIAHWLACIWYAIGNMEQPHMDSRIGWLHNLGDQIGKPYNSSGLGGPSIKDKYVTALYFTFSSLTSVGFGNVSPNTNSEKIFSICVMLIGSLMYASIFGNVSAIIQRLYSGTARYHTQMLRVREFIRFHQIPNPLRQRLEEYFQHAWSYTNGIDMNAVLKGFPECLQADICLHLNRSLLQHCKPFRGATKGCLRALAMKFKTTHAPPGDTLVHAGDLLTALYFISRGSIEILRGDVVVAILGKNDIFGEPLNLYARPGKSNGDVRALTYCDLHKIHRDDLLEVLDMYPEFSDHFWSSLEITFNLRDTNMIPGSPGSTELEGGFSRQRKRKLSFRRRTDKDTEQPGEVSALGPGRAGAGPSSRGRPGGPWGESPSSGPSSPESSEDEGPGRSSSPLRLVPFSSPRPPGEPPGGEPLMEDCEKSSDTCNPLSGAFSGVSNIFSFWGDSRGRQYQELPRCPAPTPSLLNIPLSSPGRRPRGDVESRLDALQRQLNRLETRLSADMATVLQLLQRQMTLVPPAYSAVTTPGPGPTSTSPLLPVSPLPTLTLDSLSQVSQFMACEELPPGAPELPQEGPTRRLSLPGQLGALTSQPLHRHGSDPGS

Row | SMILES | activity increase over dofetilide control, less the hit threshold
1 | CC(C)[C@H](NC(=O)c1ccco1)C(=O)OCC(=O)Nc1cccc(F)c1 | -12% (inactive)
2 | CC(C)C(=O)N(c1ccc(F)cc1)C1C=CS(=O)(=O)C1 (configuration not stated) | -20% (inactive)
3 | O=[N+]([O-])c1cc(Cl)cc(/C=N/NC(=S)Nc2ccc(S(=O)(=O)N3CCOCC3)cc2)c1O | -3% (inactive)
4 | O=C(O)c1ccccc1P(=O)(c1ccccc1)c1ccccc1 | -20% (inactive)
5 | Fc1cccc2sc(Nc3nnc(-c4ccccc4)o3)nc12 | 59% (active)
6 | Cc1ccccc1OCC(=O)N=Nc1c(O)n(C)c2ccccc12 | -5% (inactive)
7 | CC(C)C(=O)Nc1ccc(NC(=O)CCc2ccccc2)cn1 | -14% (inactive)
8 | CCCCNC(=S)N/N=C/C1=CCC2CC1C2(C)C (configuration not stated) | -22% (inactive)
9 | CCN(CC)C(=S)NC(=O)c1ccc(F)cc1 | -9% (inactive)
10 | O=c1[nH]n2c(=O)c3c([nH]c2c1N=Nc1ccccc1)CCC3 | -14% (inactive)
11 | CC(C)(C)c1ccc(C(=O)CC(=O)c2cc(Cl)ccc2O)cc1 | 17% (active)
12 | CCN(CC(=O)Nc1c(F)cccc1F)C(=O)c1ccc(Cl)c(S(=O)(=O)N2CCCCC2)c1 | -19% (inactive)
13 | COc1ccc(Cl)cc1C(=O)Nc1cccnc1Cl | -8% (inactive)
14 | CCCCN(C(=O)CC1CCCC1)c1c(N)n(CC(C)C)c(=O)[nH]c1=O | -4% (inactive)
15 | C=CCn1c(=S)[nH]c2sc3c(c2c1=O)CCC3 | 27% (active)
16 | O=C1C(=O)N(CCN2CCOCC2)C(c2cccnc2)/C1=C(/O)c1ccc(Cl)cc1 (configuration not stated) | -8% (inactive)
17 | S=c1nc(-c2ccc(Br)cc2)[nH]c2ccccc12 | 50% (active)
18 | CCOC(=O)C1CCCCN1Cc1ccc(F)cc1 (configuration not stated) | -14% (inactive)
19 | CC(=O)Nc1ccc(S(=O)(=O)N2CCC(C(=O)O)CC2)cc1 | -6% (inactive)
20 | Cc1csc2c(N3CCCCC3)ncnc12 | -8% (inactive)
21 | COc1cccc2cc(-c3nc4ccccc4[nH]3)c(=O)oc12 | -24% (inactive)
22 | COc1ccc(NC(=O)c2cc(S(=O)(=O)N3CCOCC3)ccc2N2CCOCC2)cc1 | -16% (inactive)
23 | CC1CCC(n2c(=S)[nH]c3ccccc3c2=O)CC1 (configuration not stated) | 22% (active)
24 | C/C(CC(=O)Nc1ccccn1)=N\NC(=O)C(=O)Nc1cccc(Cl)c1C | -6% (inactive)

Row | SMILES | activity increase over dofetilide control, less the hit threshold
25 | COC(=O)c1cccc(/C=N/NC(N)=S)c1O | -9% (inactive)
26 | CC1CCN(C(=S)NC(=O)c2ccc(C(C)(C)C)cc2)CC1 | 22% (active)
27 | CCc1ccc(NC(=O)C(=O)NNC(=O)COc2cccc(OC)c2)cc1 | 14% (active)
28 | COc1cccc(C(=O)NNC(=O)C(=O)Nc2cccc3ccccc23)c1 | 52% (active)
29 | CSc1ccc(/C=N/NC(=O)c2cccs2)cc1 | -17% (inactive)
30 | Cc1ccccc1C(=O)NNC(=O)C(=O)Nc1cccc(Cl)c1C | 27% (active)
31 | O=C(CCN1C(=O)/C(=C\C=C\c2ccccc2)SC1=S)Nc1cccc(C(=O)O)c1 | 93% (active)
32 | COC(=O)Cc1[nH]n(-c2nc3ccccc3s2)c(=O)c1C(C)=Nc1ccc(C)cc1 | -1% (inactive)
33 | CCCCNC(=O)N1CCCC(C(=O)c2cc(C)c(OC)c(C)c2)C1 (configuration not stated) | -22% (inactive)
34 | COc1ccc(OC)c(S(=O)(=O)NCc2cn3cccc(C)c3n2)c1 | -17% (inactive)
35 | NC(=O)c1cccnc1Nc1cccc([N+](=O)[O-])c1 | 10% (active)
36 | CC1Oc2ccccc2N(CC(=O)N2CCCCCC2)C1=O (configuration not stated) | -19% (inactive)
37 | CC(=O)Nc1ccc2nc(NC(=O)c3ccc([N+](=O)[O-])o3)sc2c1 | 5% (active)
38 | CC1CCN(C(=S)NC(=O)c2cccc([N+](=O)[O-])c2)CC1 | 15% (active)
39 | Cc1noc(C)c1-c1nnc(-c2ccc(C(F)(F)F)cc2)o1 | -11% (inactive)
40 | Oc1ccc(N=Nc2ccccc2-c2nn[nH]n2)c(O)c1 | 6% (active)
41 | Nc1ncnc(Oc2cccc3cccnc23)c1[N+](=O)[O-] | -12% (inactive)
42 | CCCC(=O)n1nc(-c2ccccc2)nc1N | -17% (inactive)
43 | CCCc1nc(SCC(=O)Nc2cc(C)on2)c2ccccc2n1 | -10% (inactive)
44 | S=c1[nH]nc(-c2ccccc2)n1/N=C/c1ccc(-c2ccccc2Cl)o1 | -4% (inactive)
45 | O=C1c2ccccc2C(=O)N1CCc1nc(-c2ccccn2)no1 | -12% (inactive)
46 | O=C(COc1ccc2ccccc2c1Br)Nc1cccnc1 | 31% (active)
47 | CC(C)C(=O)Nc1c(-c2ccccc2F)c(=O)c2ccccc2n1C | -6% (inactive)
48 | CCOC(=O)C1=C(N)Oc2cc(O)ccc2C1c1cccnc1 (configuration not stated) | -12% (inactive)

Row | SMILES | activity increase over dofetilide control, less the hit threshold
49 | O=C1NCCN1Cc1ccccc1F | -20% (inactive)
50 | CS(=O)(=O)c1sc(C(=O)NC(=S)Nc2ccc(OC(F)(F)F)cc2)c2c1C=CCC2 | 11% (active)
51 | O=S(=O)(Nc1ccc(O)c2ccccc12)c1ccc(F)cc1 | -58% (inactive)
52 | O=C(COC(=O)c1cccs1)NCCN1C(=O)CSC1=O | -9% (inactive)
53 | O=C(CC1CCCC1)Nc1ccc2c(c1)CCC2 | -5% (inactive)
54 | CCC(=O)N1CCN(c2nc(CC)nc3sc4c(c23)CCCC4)CC1 | -30% (inactive)
55 | COc1ccc(NC(=O)C(=O)NNC(=O)COc2ccc(Cl)cc2)c(OC)c1 | 30% (active)
56 | CCN(CC)CCOC(=O)C(c1ccccc1)c1ccccc1 | -6% (inactive)
57 | C=CCSc1nc2sc3c(c2c(=O)n1CC)CCc1ccccc1-3 | -4% (inactive)
58 | Cc1ccc(OC(=O)c2ccc(Br)o2)cc1 | 37% (active)
59 | N#Cc1ccc(-c2nc3ccc(Br)cc3c(=O)n2O)cc1 | 1% (active)
60 | CS(=O)(=O)N1CCN(c2ccccc2NC(=O)Nc2cccc(Cl)c2)CC1 | -16% (inactive)
61 | CCOc1ccc2nc(/N=C/c3nc(-c4ccccc4)oc3O)sc2c1 | 4% (active)
62 | CCC1(C)CC2(CCCN(CCC(=O)c3ccccc3)C2)CCO1 (configuration not stated) | -34% (inactive)
63 | O=C(NCc1ccc(Cl)cc1)C1CCN(S(=O)(=O)c2cccc3nonc23)CC1 | -5% (inactive)
64 | OC(CCN1CCOCC1)c1ccccc1 (configuration not stated) | -20% (inactive)
65 | Cc1cc([N+](=O)[O-])ccc1-c1ccc(C2Nc3ccccc3C(=O)N2O)o1 (configuration not stated) | 7% (active)
66 | O=c1c2ccc(Cl)cc2nc(-c2cccc(C(F)(F)F)c2)n1O | 94% (active)
67 | CC(C)CCn1c(=S)[nH]c2ncccc2c1=O | -1% (inactive)
68 | NC(=O)c1ccsc1NC(=O)CS(=O)(=O)c1ccccc1 | -9% (inactive)
69 | CCc1nccn1S(=O)(=O)c1ccc2ccc(C)cc2c1 | -15% (inactive)
70 | Cc1cccc(-n2cc(-c3ccccc3)[nH]c2=S)c1 | -6% (inactive)
71 | C/C(=N\NC(=S)Nc1c(C)cccc1C)c1cc2ccccc2o1 | -5% (inactive)
72 | Cc1ccc(C)c(/C=C/C(=O)c2ccccc(=O)c2O)c1 | -3% (inactive)

Reference: PubChem BioAssay AID1835 (Johns Hopkins Ion Channel Center, 2009)
